The results in this text go back to PubChem BioAssay (NCATS).

Experiment [1] deals with Cytochrome P450 2C9 (Homo sapiens) (UniProt P11712). Kind of experiment: qHTS for inhibitors of CYP2C9 against the NCATS DSHEA and TCM libraries (AID 1919973). Note: potency is the fitted concentration of half-maximal effect. The gist of the method:
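Luminescent P450-Glo readout. Enzyme plus pro-luciferin substrate in manufacturer buffer (typically 100 mM KPO4); 15 min RT preincubation; 1x NADPH regenerating system, 30-45 min RT in the dark; detection reagent 30 min.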
Background: qHTS replaces the single test concentration by a dilution series.

Experiment [2] can be described thus: Cell Viability - BJ (AID 421; calls by dose curve;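 note: potency is the fitted concentration of half-maximal effect; cells exposed to compound for 40 hours at 37 °C before readout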). As to conditions: BJ fibroblast viability, qHTS. The method, boiled down: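 Quantitative HTS: ATP depletion in BJ cells after 40 hr compound exposure in complete culture medium, detected with CellTiter-Glo; AC50 from standard Hill fits.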
The nature of experiment [3]: Cell Viability - Jurkat (AID 426;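 active = dose-dependent loss of cell ATP signal giving a full or clear fitted curve, ranked by lower potency value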; note: potency is the fitted concentration of half-maximal effect). As to conditions: qHTS. The gist of the method:
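Jurkat (clone E6-1, human T-cell leukemia) cells, 5000/well in complete medium, were exposed to compound for 40 hr at 37 °C. Viability was read as intracellular ATP by CellTiter-Glo luminescence; AC50 came from Hill fits of concentration-response data.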

Experiment [4] can be described thus: Cell Viability - Hek293 (AID 427;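 active = compounds whose dose-response curve shows a full or clear partial loss of cell viability, called from curve shape rather than a numeric limit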;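 note: potency is the fitted concentration of half-maximal effect; cells exposed to compound for 40 hours at 37 °C before reading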). As to conditions: qHTS. The method, boiled down: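 AC50 values derive from Hill-modelled concentration-response of ATP-based luminescence, normalized between DMSO-only and 100 uM tamoxifen controls. Cells were exposed in complete culture medium for 40 hr at 37 °C before detection.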
Experiment [5] in a line: Cell Viability - HepG2 (AID 433; calls by dose curve;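 note: potency is the fitted concentration of half-maximal effect; potency for ATP loss meaning cytotoxicity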). As to conditions: qHTS. The method, boiled down:
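Read-out is luciferase-based quantitation of cellular ATP as a measure of viable HepG2 cells after 40 h treatment at 37 °C. Signal decrease is scaled between DMSO-only and 100 uM tamoxifen controls, with AC50 fitted by the Hill equation.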

The nature of experiment [6]: Cell Viability - MRC5 (AID 434; calls by dose curve;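 note: potency is the fitted concentration of half-maximal effect; potency reflects cytotoxicity seen as loss of intracellular ATP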). As to conditions: MRC5 lung fibroblast viability, qHTS. The gist of the method:
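MRC5 normal human lung fibroblasts, 1500 cells/well, exposed to compound for 40 hr at 37 C. Cellular ATP was read by CellTiter-Glo luminescence; data normalized to DMSO and 100 uM tamoxifen, with AC50 from Hill fits.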

A short description of experiment [7]: Cell Viability - SK-N-SH (AID 435; calls by dose curve;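 note: potency is the fitted concentration of half-maximal effect; compound exposure lasted 40 h at 37 °C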). As to conditions: SK-N-SH neuroblastoma cell viability qHTS. The gist of the method:
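Luminescent ATP signal served as the viability read-out after 40 hours of compound treatment of human neuroblastoma SK-N-SH cells. Concentration-response data, scaled between DMSO and 100 uM tamoxifen, gave AC50 values by standard Hill modeling.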

Experiment [8] is described as follows: Cell Viability - N2a (AID 540).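 Note: plate controls were DMSO alone for no effect and tamoxifen control for full effect; nearly all actives have a fitted effect of over 45% in size.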 The gist of the method:
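Mouse neuroblastoma N2a cells (1500/well) were preincubated 5 hr at 37 °C, then exposed to compounds for 40 hr at 37 °C in complete medium. Viability was read as intracellular ATP by CellTiter-Glo luminescence; AC50 from Hill fits.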

Experiment [9] in a line: Cell Viability - NIH 3T3 (AID 541).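 Note: plate controls were DMSO alone for no effect and tamoxifen positive control for full effect; nearly all actives have a fitted effect of over 25% in size.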 The method, boiled down: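 NIH 3T3 mouse embryo fibroblasts (1000 cells/well) were plated in complete medium and treated with compound for 40 hr at 37 °C. Viability was read as intracellular ATP by CellTiter-Glo luminescence; AC50 values came from Hill-equation fits of concentration-response data.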
The nature of experiment [10]: Cell Viability - HUV-EC-C (AID 542). Note: % is set by controls: 0 for no effect and ±100 for the full control effect; nearly all actives have a fitted effect of over 35% in size. The gist of the method:
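HUV-EC-C normal human vascular endothelial cells, 1000 cells/well, pre-incubated 5 hr at 37 °C, then exposed to compounds for 40 hr at 37 °C in complete medium. Viability measured as intracellular ATP by CellTiter-Glo luminescence; AC50 from Hill fits.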

A short description of experiment [11]: Cell Viability - H-4-II-E (AID 543). Note: % is set by controls: 0 for no effect and ±100 for the full control effect; nearly all actives have a fitted effect of over 35% in size. The gist of the method:
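Rat hepatoma H-4-II-E cells (1500/well) were plated, incubated 5 hr at 37 °C, then exposed to compounds for 40 hr at 37 °C. Cellular ATP was read by CellTiter-Glo luminescence; AC50 came from Hill-equation fits of concentration-response data.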

The nature of experiment [12]: Cell Viability - SH-SY5Y (AID 544).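 Note: 0% = DMSO alone and -100% = 100 µM tamoxifen; nearly all actives have a fitted effect of over 55% in size.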 The method, boiled down:
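Human neuroblastoma SH-SY5Y cells (1500/well) in complete medium were exposed to compounds for 40 hr at 37 °C; intracellular ATP was then quantified by CellTiter-Glo luminescence after 20 min at room temperature. AC50 came from Hill-equation concentration-response fits.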

Experiment [13] can be described thus: Cell Viability - Renal Proximal Tubule (AID 545).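 Note: 0% = DMSO only and -100% = 100 µM tamoxifen; nearly all actives have a fitted effect of over 40% in size.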 The method, boiled down:
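Luminescent ATP signal (CellTiter-Glo) served as the viability read-out after 40 hr compound exposure of freshly isolated rat proximal tubule cells at 37 °C. Concentration-dependent ATP loss was fitted with the Hill equation to give AC50.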

Experiment [14] can be described thus: Cell Viability - Mesenchymal (AID 546).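 Note: cells exposed to compound for 40 hours before reading; 0% = DMSO only and -100% = 100 µM tamoxifen.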 The gist of the method:
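Human kidney mesenchymal cells from normal renal glomeruli, 1000 cells/well, rested 5 hr at 37 °C, then treated 40 hr at 37 °C in complete medium. Cellular ATP read by CellTiter-Glo luminescence; AC50 from Hill-equation fits.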

The nature of experiment [15]: qHTS Assay for Identification of Small Molecule Inducers of Hypoxia Response (AID 2120; active = well fitted curve in the direction sought with a large enough effect in the signal ratio, with a control signal flat, not every such curve was filed as active; the % refers to the signal ratio; note: 0% is about no effect). The gist of the method: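 HRE-beta-lactamase reporter in CellSensor HRE-bla ME-180 cells, 2500 cells/well in Opti-MEM with 0.5% dialyzed FBS; compounds tested as titration series, 17 h at 37 degrees C. CCF4 substrate 2.5 h at room temperature; AC50 from 460/530 nm ratio.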
In experiment [16] the target is Bile acid receptor (Homo sapiens) (UniProt Q96RI1). Kind of experiment: qHTS assay for small molecule antagonists of farnesoid X receptor signaling (AID 588526; calls by dose curve; note: % is set by controls: 0 for no effect and ±100 for the full control effect). The method, boiled down: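 Antagonist mode: titrated compounds tested against chenodeoxycholic acid stimulation (normalized to 50 uM CDCA and DMSO) in GeneBLAzer HEK293T cells for 16 h. Beta-lactamase read by CCF4 fluorescence; IC50 from Hill fits.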

The target of experiment [17] is Glucocorticoid receptor (Homo sapiens) (UniProt P04150). Kind of experiment: qHTS assay for small molecule agonists of glucocorticoid receptor signaling (AID 588532; active = well fitted curve in the direction sought with a large enough effect in the signal ratio, with a control signal flat; the % refers to the signal ratio;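 note: 100% = dexamethasone at 0.1 µM and 0% = DMSO only wells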). As to conditions: HeLa MMTV-bla, beta-lactamase ratio, agonist, 18 h; stronger effect = higher value; percent of dexamethasone control, DMSO zero. The gist of the method: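 HeLa GRE-bla reporter cells; 18 h compound exposure at 37 C; 2 h CCF4 loading at room temperature; fluorescence at 460 and 530 nm; EC50 by Hill equation.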

For experiment [18] the target is unchanged. Kind of experiment: qHTS assay for small molecule antagonists of glucocorticoid receptor signaling (AID 588533; active = well fitted inhibition curve with a large enough effect in the signal ratio, with a control signal flat, not every such curve was filed as active; the % refers to the signal ratio; note: % is set by controls: 0 for no effect and ±100 for the full control effect). The gist of the method: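 Antagonist-mode qHTS: compound titrations added to GRE-bla HeLa cells, then dexamethasone 2 nM final; 18 h, 37 C. CCF4 FRET fluorescence normalized to dexamethasone and DMSO; IC50 from Hill fit.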
Experiment [19] is described as follows: qHTS assay for small molecule antagonists of peroxisome proliferator-activated receptor delta signaling (AID 588535; active = well fitted inhibition curve with a large enough effect in the signal ratio, with a control signal flat, not every such curve was filed as active; the % refers to the signal ratio;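 for max response: cells co-treated with a PPAR-delta agonist as stimulator during compound exposure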). As to conditions: HEK293T PPARd-UAS-bla, beta-lactamase FRET ratio, 18 h; 460 nm channel. The gist of the method: (§1)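 Cells were seeded at 4000 per well in assay medium containing 2% charcoal/dextran FBS and held 5 hrs at 37 C. Compounds were then added for 18 hrs. CCF4 substrate was applied for 2 hrs at room temperature before fluorescence reading.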

Experiment [20] concerns the target Peroxisome proliferator-activated receptor delta (Homo sapiens) (UniProt Q03181). The experiment is described as above. The gist of the method: as §1

Records with an inconclusive call do not appear. Activity calls are given as the source filed them. Unless noted, calls come from the whole dose curve; as a rule, active = well fitted curve in the direction sought with a large enough effect; inconclusive = small, poorly fitted or top-dose-only effect, or another doubt; inactive = no such curve, though single readings can be large; an effect the other way counts as inactive or inconclusive.

Chain of Glucocorticoid receptor (Homo sapiens) (P04150 whole entry, looked up): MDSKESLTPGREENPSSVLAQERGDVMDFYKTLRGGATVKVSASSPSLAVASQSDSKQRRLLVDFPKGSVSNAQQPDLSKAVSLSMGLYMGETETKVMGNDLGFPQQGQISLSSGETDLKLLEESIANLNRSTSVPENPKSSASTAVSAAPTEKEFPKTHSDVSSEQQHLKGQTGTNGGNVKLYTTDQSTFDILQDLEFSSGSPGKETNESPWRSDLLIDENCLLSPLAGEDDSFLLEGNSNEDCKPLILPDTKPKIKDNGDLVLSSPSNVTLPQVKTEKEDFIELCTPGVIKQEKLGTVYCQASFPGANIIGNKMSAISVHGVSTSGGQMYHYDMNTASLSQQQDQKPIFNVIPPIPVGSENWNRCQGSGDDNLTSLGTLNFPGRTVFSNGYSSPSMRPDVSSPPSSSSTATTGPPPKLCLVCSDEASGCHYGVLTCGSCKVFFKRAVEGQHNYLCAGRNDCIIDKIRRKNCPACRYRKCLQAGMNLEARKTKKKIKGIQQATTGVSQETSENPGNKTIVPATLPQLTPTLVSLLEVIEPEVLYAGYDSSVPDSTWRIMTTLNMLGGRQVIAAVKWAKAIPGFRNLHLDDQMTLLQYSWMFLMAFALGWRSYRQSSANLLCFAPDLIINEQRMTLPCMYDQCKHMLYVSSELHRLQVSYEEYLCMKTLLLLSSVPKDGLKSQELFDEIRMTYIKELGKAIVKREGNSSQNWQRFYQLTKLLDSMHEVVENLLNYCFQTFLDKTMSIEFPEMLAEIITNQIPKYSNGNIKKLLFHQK
Chain of Bile acid receptor (Homo sapiens) (Q96RI1 whole entry, looked up): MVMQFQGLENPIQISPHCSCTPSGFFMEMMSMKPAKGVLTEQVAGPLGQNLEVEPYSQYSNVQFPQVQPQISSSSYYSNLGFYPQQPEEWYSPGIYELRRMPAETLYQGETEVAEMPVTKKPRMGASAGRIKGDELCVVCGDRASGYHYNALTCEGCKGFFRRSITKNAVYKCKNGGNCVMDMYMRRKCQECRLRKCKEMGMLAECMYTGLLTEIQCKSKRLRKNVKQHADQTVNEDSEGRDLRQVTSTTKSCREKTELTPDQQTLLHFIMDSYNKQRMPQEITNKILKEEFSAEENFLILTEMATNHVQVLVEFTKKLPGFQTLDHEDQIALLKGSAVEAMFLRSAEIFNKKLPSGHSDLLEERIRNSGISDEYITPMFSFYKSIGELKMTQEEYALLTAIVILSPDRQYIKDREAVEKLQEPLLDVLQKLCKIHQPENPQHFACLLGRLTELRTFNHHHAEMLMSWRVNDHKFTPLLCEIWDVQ
Chain of Peroxisome proliferator-activated receptor delta (Homo sapiens) (Q03181 whole entry, looked up): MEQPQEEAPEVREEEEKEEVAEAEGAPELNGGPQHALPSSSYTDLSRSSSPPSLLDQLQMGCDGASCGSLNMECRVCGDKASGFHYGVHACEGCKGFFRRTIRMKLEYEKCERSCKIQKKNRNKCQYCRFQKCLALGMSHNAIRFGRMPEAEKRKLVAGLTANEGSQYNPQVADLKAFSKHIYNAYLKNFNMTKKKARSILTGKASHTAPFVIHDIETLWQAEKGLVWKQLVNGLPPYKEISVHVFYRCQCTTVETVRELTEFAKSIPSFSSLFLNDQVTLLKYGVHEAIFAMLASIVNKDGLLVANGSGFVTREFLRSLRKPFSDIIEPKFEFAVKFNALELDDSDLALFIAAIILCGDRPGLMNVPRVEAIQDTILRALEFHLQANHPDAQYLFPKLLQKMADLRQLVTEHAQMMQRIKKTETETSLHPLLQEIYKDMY
Chain of Cytochrome P450 2C9 (Homo sapiens) (P11712 whole entry, looked up): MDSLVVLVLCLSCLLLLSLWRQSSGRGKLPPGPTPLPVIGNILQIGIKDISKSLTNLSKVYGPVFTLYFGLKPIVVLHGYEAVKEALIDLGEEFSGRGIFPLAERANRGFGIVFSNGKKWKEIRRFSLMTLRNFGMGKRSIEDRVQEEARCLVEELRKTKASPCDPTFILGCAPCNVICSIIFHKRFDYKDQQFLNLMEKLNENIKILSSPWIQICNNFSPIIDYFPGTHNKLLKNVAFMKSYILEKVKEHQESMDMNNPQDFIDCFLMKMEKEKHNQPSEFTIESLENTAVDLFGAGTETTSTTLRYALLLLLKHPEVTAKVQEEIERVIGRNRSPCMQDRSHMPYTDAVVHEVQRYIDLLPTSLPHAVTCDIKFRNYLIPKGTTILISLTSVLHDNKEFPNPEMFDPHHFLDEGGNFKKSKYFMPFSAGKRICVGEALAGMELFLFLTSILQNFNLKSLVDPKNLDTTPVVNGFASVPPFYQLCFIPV

Turning to `O=c1ccc2ccc(O)cc2o1`, the Potency in experiment [1] was 7.08 µM (active).

As to `CC1=CC(=O)CC(C)(C)C1(O)/C=C/C(C)=C\C(=O)O` (stereo not given), the Potency in experiment [2], in experiment [3], in [4], in experiment [5], in [6] and in experiment [7] was > 92 µM (inactive) in each case. Besides, the molecule was classed as inactive in experiment [8], in [9], in experiment [10], in [11], in experiment [12] and in [13]. Also, the molecule was called inactive in experiment [15], in experiment [16], in experiment [18] and in experiment [20]. Further, in [14], the Potency result is “inactive”. Further, in experiment [17], the activation was 1.52% (inactive). For the same molecule, the max response in experiment [19] is 3.87%.
